Reference: PubChem BioAssay (NCI)
The panel holds about 83,000 compounds, 20% with a hit somewhere; the sample as a whole holds those more often.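 Step 1: grow cells in 96-well plates. Step 2: add test compound at a single concentration. Step 3: incubate 48 h. Step 4: record percent growth.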 Activity calls are given as the source filed them. Rule for the calls: active = growth percent below 10; inactive = the rest.

How the values were obtained:
Assay in all cases: NCI-60 one-dose screen, 48 h (100 = growth as untreated, 0 = no growth, -100 = all killed)
SR leukemia = conditions: 10 µM unless noted
RPMI-8226 leukemia = conditions: 10 µM unless noted
OVCAR-8 ovarian = conditions: 10 µM unless noted
OVCAR-5 ovarian = conditions: 10 µM unless noted
OVCAR-4 ovarian = conditions: 10 µM unless noted
SK-OV-3 ovarian = conditions: 10 µM unless noted
IGROV1 ovarian = conditions: 10 µM unless noted
OVCAR-3 ovarian = conditions: 10 µM unless noted
NCI/ADR-RES ovarian = conditions: 10 µM unless noted
T-47D breast = conditions: 10 µM unless noted
BT-549 breast = conditions: 10 µM unless noted
MDA-MB-435 melanoma = conditions: 10 µM unless noted
SW-620 colon = conditions: 10 µM unless noted
MCF7 breast = conditions: 10 µM unless noted
HCT-116 colon = conditions: 10 µM unless noted
HCC-2998 colon = conditions: 10 µM
KM12 colon = conditions: 10 µM unless noted

Measured: growth

CCN1CCN(Cc2ccc(Cc3ncc(F)c(-c4cc(F)c5nc(C)n(C(C)C)c5c4)n3)nc2)CC1
inactive: RPMI-8226 leukemia 44.8% | OVCAR-8 ovarian 68.3% | OVCAR-5 ovarian 46.5% | OVCAR-4 ovarian 69.5% | SK-OV-3 ovarian 22.4% | IGROV1 ovarian 37.3% | OVCAR-3 ovarian 63.2% | NCI/ADR-RES ovarian 72.3% | T-47D breast 65.2% | BT-549 breast 61% | MDA-MB-435 melanoma 45.9% | MCF7 breast 25.1% | HCC-2998 colon 54.7% | KM12 colon 28%
active: SR leukemia -12.4% | SW-620 colon -5.5% | HCT-116 colon 5.58%

CC(=O)c1c(C)c2cnc(Nc3ccc(N4CCNCC4)cn3)nc2n(C2CCCC2)c1=O
active: SR leukemia -18.7%
inactive: RPMI-8226 leukemia 28.2% | OVCAR-8 ovarian 52.3% | OVCAR-5 ovarian 37.8% | OVCAR-4 ovarian 62% | SK-OV-3 ovarian 36.5% | IGROV1 ovarian 27.2% | OVCAR-3 ovarian 74.6% | NCI/ADR-RES ovarian 72.4% | T-47D breast 55.7% | BT-549 breast 50.5% | MDA-MB-435 melanoma 45.5% | SW-620 colon 27.3% | MCF7 breast 27.4% | HCT-116 colon 10.6% | HCC-2998 colon 57.3% | KM12 colon 11.3%

CC(C)Nc1cc(-c2c[nH]c(C(=O)N[C@H](CO)c3cccc(Cl)c3)c2)c(Cl)cn1
inactive: SR leukemia 23.9% | RPMI-8226 leukemia 21.8% | OVCAR-8 ovarian 35% | OVCAR-5 ovarian 19.5% | OVCAR-4 ovarian 42.2% | SK-OV-3 ovarian 23.3% | IGROV1 ovarian 18.4% | OVCAR-3 ovarian 75.9% | NCI/ADR-RES ovarian 47.9% | T-47D breast 34.7% | BT-549 breast 57.3% | MDA-MB-435 melanoma 21.7% | SW-620 colon 20.6% | MCF7 breast 27.9% | HCT-116 colon 15.7% | KM12 colon 18.7%
active: HCC-2998 colon -10.9%

C/C(=C(/c1ccc(Cl)cc1)c1ccc(OCCN2CCCCCC2)cc1)c1ccccc1
inactive: SR leukemia 18% | RPMI-8226 leukemia 70.2% | OVCAR-8 ovarian 89% | OVCAR-5 ovarian 69.6% | OVCAR-4 ovarian 73.5% | SK-OV-3 ovarian 113% | IGROV1 ovarian 74.1% | OVCAR-3 ovarian 89.6% | NCI/ADR-RES ovarian 90% | T-47D breast 71.1% | BT-549 breast 84.4% | MDA-MB-435 melanoma 92.6% | SW-620 colon 54% | MCF7 breast 76% | HCT-116 colon 50% | HCC-2998 colon 93.8% | KM12 colon 30.7%

Nc1cc(C(F)(F)F)c(-c2cc(N3CCOCC3)nc(N3CCOCC3)n2)cn1
active: SR leukemia -6.66% | RPMI-8226 leukemia -6.64% | OVCAR-8 ovarian -24.2% | OVCAR-5 ovarian -17.3% | OVCAR-4 ovarian -11.9% | SK-OV-3 ovarian -54.8% | IGROV1 ovarian -44.6% | OVCAR-3 ovarian -9.69% | NCI/ADR-RES ovarian -20.2% | T-47D breast -42.9% | BT-549 breast -2.66% | MDA-MB-435 melanoma -62.3% | SW-620 colon 0.981% | MCF7 breast -7.62% | HCT-116 colon -25.4% | HCC-2998 colon -52.9% | KM12 colon -1.19%

CC(C)(C)c1cnc(CSc2cnc(NC(=O)C3CCNCC3)s2)o1
active: SR leukemia 0.401% | RPMI-8226 leukemia -8.04% | OVCAR-8 ovarian 5.71% | OVCAR-4 ovarian 9.94% | SK-OV-3 ovarian 6.31% | IGROV1 ovarian 9.86% | T-47D breast -7.81% | BT-549 breast 0.761% | MDA-MB-435 melanoma -58.7% | SW-620 colon 5.06% | MCF7 breast 3.72% | HCT-116 colon 2.22% | HCC-2998 colon 0.238% | KM12 colon 3.58%
inactive: OVCAR-5 ovarian 14.9% | OVCAR-3 ovarian 20.2% | NCI/ADR-RES ovarian 53%

Cc1ccc(-n2nc(C(C)(C)C)cc2NC(=O)NCc2cc(F)ccc2Oc2ccc3c(cnn3CCO)c2)cc1
active: SR leukemia 7.67% | IGROV1 ovarian 8.97% | T-47D breast -3.04% | MDA-MB-435 melanoma 7.09% | MCF7 breast 7.9% | HCT-116 colon 6.75% | KM12 colon 8.7%
inactive: RPMI-8226 leukemia 18.1% | OVCAR-8 ovarian 23.6% | OVCAR-5 ovarian 25.7% | OVCAR-4 ovarian 27.5% | SK-OV-3 ovarian 18.2% | OVCAR-3 ovarian 54.3% | NCI/ADR-RES ovarian 21.3% | BT-549 breast 21.3% | SW-620 colon 25.7% | HCC-2998 colon 19.9%

COc1ccc(S(=O)(=O)N(C(C)=O)c2ccccc2/C=C/c2cc[n+]([O-])cc2)cc1
inactive: SR leukemia 16.4% | RPMI-8226 leukemia 22.2% | OVCAR-8 ovarian 14.9% | OVCAR-5 ovarian 35.4% | OVCAR-4 ovarian 42.4% | IGROV1 ovarian 24.5% | OVCAR-3 ovarian 28.2% | NCI/ADR-RES ovarian 17.5% | T-47D breast 27.2% | BT-549 breast 16.2% | SW-620 colon 23.6% | MCF7 breast 15.2% | KM12 colon 14%
active: SK-OV-3 ovarian 6.17% | MDA-MB-435 melanoma -50.8% | HCT-116 colon 5.12% | HCC-2998 colon 8.66%
